{"source": "paper PMC5540273", "about": "(PLoS ONE, 2017);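 further: KINOMEscan kinase panel screen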", "data": [{"test_system": "CDKL5", "details": "concentration: 1 μM, replicates: in singlicate; n = 1", "units": {"%Inh": "%"}, "values": [{"smiles": "COc1cc(Nc2nccc(N3CCC(NS(=O)(=O)c4ccc(NC(C)=O)cc4)CC3)n2)cc(OC)c1OC", "note": "[GSK1379825]", "%Inh": 0}, {"smiles": "O=C1NC(=O)C(c2ccccc2Cl)=C1Nc1cccc(Cl)c1", "note": "[SB-342409]", "%Inh": 0}, {"smiles": "Cc1cc(-c2ccnc(Nc3cccc(C#N)c3)n2)cc(C)c1O", "note": "[GSK1440913]", "%Inh": 24}, {"smiles": "CC(C)NCC(Cc1ccccc1)NC(=O)c1cc(Br)c(-c2ccnc3[nH]ccc23)s1.Cl.Cl", "note": "(stereo not shown) [GSK1383281]", "%Inh": 0}, {"smiles": "Nc1ncc(-c2ccc3nccc(-c4ccncc4)c3c2)cc1S(=O)(=O)N1CCCCC1", "note": "[GSK1693850]", "%Inh": 0}, {"smiles": "COc1cc(Nc2ccnc3cc(-c4ccncc4)ccc23)cc(OC)c1OC.Cl", "note": "[GW494610]", "%Inh": 0}, {"smiles": "COC(=O)Nc1nc2ccc(Oc3ccc(NC(=O)Nc4cc(C(F)(F)F)ccc4F)cc3)cc2[nH]1.Cl", "note": "[GW654607]", "%Inh": 0}, {"smiles": "c1ccc(Oc2ccc(Nc3ccnc4cc(-c5ccc(CN6CCCCC6)o5)ccc34)cc2)nc1", "note": "[GW567143]", "%Inh": 19}, {"smiles": "COc1cccc(CC(=O)N2CCc3cc(-c4cn(C)c5ncnc(N)c45)ccc32)c1", "note": "[GSK2608899]", "%Inh": 0}, {"smiles": "COc1ccc(C)c(Nc2ccnc(Nc3ccc(-c4cnc[nH]4)cc3)n2)c1.Cl", "note": "[GW784041]", "%Inh": 1}, {"smiles": "CCNC(=O)/C=C/c1n[nH]c2cc(Sc3ccccc3C(=O)NC)ccc12", "%Inh": 15}, {"smiles": "Cl.N#CCc1ccc(Nc2nccc(Nc3ccc(Oc4ccccc4)cc3)n2)cc1", "note": "[GW639905]", "%Inh": 0}, {"smiles": "CC(=O)Nc1cn2nc(Oc3cccc(NC(=O)c4cccc(C(F)(F)F)c4)c3)ccc2n1", "%Inh": 0}, {"smiles": "CCNc1nccc(-c2c(-c3ccc(F)cc3)ncn2C2CCN(C)CC2)n1", "%Inh": 0}, {"smiles": "COC(=O)Nc1nc2cc(Oc3ccc(NC(=O)Nc4cccc(SC)c4)cc3)ccc2[nH]1.Cl", "note": "[GW697999]", "%Inh": 0}, {"smiles": "Fc1cc(Cl)ccc1Nc1ccnc2cc(-c3ccc(CN4CCOCC4)o3)ccc12", "note": "[GW560109]", "%Inh": 0}, {"smiles": "NCCC(NC(=O)c1cc(Br)c(-c2ccnc3[nH]ccc23)s1)c1ccccc1.O=C(O)C(F)(F)F.O=C(O)C(F)(F)F", "note": "(stereo not shown) [GSK1307810]", "%Inh": 0}, {"smiles": "Cc1ccc(O)cc1Nc1ccnc2cc(-c3ccc(CN4CCCCC4)o3)ccc12", "note": "[GW557777]", "%Inh": 0}, {"smiles": "CCn1cnc2c(NCc3ccccc3)ncnc21", "note": "[SKF-96418]", "%Inh": 0}, {"smiles": "CN(c1ccc(F)c(NC(=O)c2cccc(OC(C)(C)C#N)c2Cl)c1)c1ccc2nc(NC(=O)C3CC3)sc2n1", "%Inh": 0}, {"smiles": "Cn1cc(-c2ccc3c(c2)CCN3C(=O)Cc2cc(F)cc(F)c2F)c2c(N)ncnc21", "note": "[GSK2634140]", "%Inh": 3}, {"smiles": "CN(C)c1ncnc2nc[nH]c12", "note": "[SKF-31736]", "%Inh": 19}, {"smiles": "O=C(O)C(F)(F)F.O=c1[nH]ccc2nc(N[C@@H]3CCNC3)nc(Nc3ccc4c(c3)S(=O)(=O)CC4)c12", "note": "[GSK2181306]", "%Inh": 0}, {"smiles": "Cn1cc(-c2cnc(N)c3c(-c4ccc5c(c4)CCN5C(=O)Cc4ccccc4)csc23)cn1", "note": "[GSK2593074]", "%Inh": 0}, {"smiles": "Cc1ccc(NC(=O)c2ccc(Cl)c(Cl)c2)cc1-c1ccc(C(=O)Nc2ccncc2)cc1", "note": "[GSK1398460]", "%Inh": 4}]}]}
